Bioassay records (PubChem BioAssay)
aSyn 5UTR act = Activators via SNCA 5'UTR binding, MLPCN. alpha-synuclein 5'UTR reporter, activators screen. activity score, % (tested at 7.5 µM), hits read low. hit rate 7.1% among 300,000. AID 1814, 2009; in the data active means activity score below about -60%
Hits are given with their value; - = inactive. Not all results are given here.

SMILES | aSyn 5UTR act
CCOc1ccc(C(=O)c2cc([N+](=O)[O-])ccc2N2CCOCC2)cc1 | -
O=C(CNC(=O)c1ccccc1Cl)c1ccccc1 | -113.0
COc1cccc(C(=O)/C=C2\Sc3ccccc3N2C)c1 | -131.4
CC(C)(C)c1ccc(OCC(=O)N2CCCCCC2)c(Br)c1 | -143.9
CCOC(=O)c1cn(-c2ccc([N+](=O)[O-])cc2)c2cc(Cl)c([N+](=O)[O-])cc2c1=O | -110.0
CCN(CC)CCN1C(=O)c2oc3ccccc3c(=O)c2C1c1ccc(F)cc1 (stereo not drawn) | -70
O=C(Nc1ccc(N2CCOCC2)cc1)Nc1cnsn1 | -114
CSc1ccc(CNc2ccc(C)cc2)cc1 | -149
CC1CC(C)CN(c2ncnc3c2cnn3-c2ccc(Cl)cc2)C1 (stereo not drawn) | -99.0
CC(C)n1cnc2cc(NCc3ccccn3)ccc21 | -97.5
Cc1cccc(NC(=S)c2nc3ccccc3s2)c1 | -99.9
CC(C)c1nnc(NC(=O)COc2ccccc2[N+](=O)[O-])s1 | -153.7
COc1ccc(/C=N/Nc2nccnc2Cl)c(OC)c1 | -111
Cn1c(NCc2ccco2)nc2ccccc21 | -102.0
Cc1[nH]c2ccccc2c1C(=O)CSC(=S)N(C)C | -76
Cn1ccnc1Sc1ccc(/C=N/NC(=O)c2ccccc2O)cc1[N+](=O)[O-] | -61.8
CCOc1ccc(OCC(=O)Nc2nccs2)cc1 | -
CC(C)c1ccc(/C=N/NC(=O)c2cccc(Cl)c2)cc1 | -238
Cc1onc(-c2ccccc2)c1C(=O)O/N=C(\N)c1ccc([N+](=O)[O-])o1 | -136.0
Cc1sc(NC(=O)c2ccco2)nc1-c1ccc2c(c1)CC(C)N2C(=O)C1CC1 (stereo not drawn) | -106
COc1ccc(/C=C/c2nnc(NC(=O)C(C)(C)C)s2)cc1 | -96
C/C(=N\Nc1nccnc1Cl)c1ccc(F)cc1 | -104
CCOc1ccc2nc(N3CCCC(C(=O)NCC4CCCO4)C3)sc2c1 (stereo not drawn) | -144.8
COc1cc(C=C(c2nc3ccccc3s2)c2nc3ccccc3s2)cc(OC)c1O | -98
Cc1ccc2c(c1)NC(=O)c1cccnc1N2 | -140.3
SMILES | aSyn 5UTR act
CCn1cnc2cc(NC(=O)c3cccs3)ccc21 | -109.2
COc1ccc(Nc2oc(COc3ccc(OC)cc3)nc2C#N)cc1 | -
CN(C)c1ccc(N=Nc2cccc(F)c2)cc1 | -106.5
O=C(NC1CCCCC1)c1cc(-c2ccc(O)cc2)on1 | -153
COc1ccc(C2=NN(C(C#N)c3ccc(OC)cc3)C(c3ccccc3)C2)cc1 (stereo not drawn) | -250
O=C(/C=C/c1ccc(OC2CSC2)cc1)c1ccccc1 | -152.7
Cc1ccc(-c2nc(N/N=C/c3ccncc3)c3ccccc3n2)cc1 | -120
COc1ccc(Cc2nc(-c3ccccn3)no2)cc1 | -120
CN(C)c1ccc(/C=C(\C#N)C(=O)NCc2ccco2)cc1 | -102
Clc1ccc(Cc2noc(-c3cccs3)n2)cc1 | -132
CC(=O)Nc1nc2ccc(-c3nc4ccccc4o3)cc2s1 | -108
C(=C\c1ccccc1)/C=N/Nc1nc2ccccc2s1 | -191.2
Cc1cc(NC(=O)CSc2nc3ccccc3c(=O)n2C2CCCC2)no1 | -
CSc1ccccc1NC(=S)NCc1ccc(Cl)cc1 | -109.8
Cc1cc(OCc2cc(C(=O)N(C)CCc3cnn(C)c3)no2)cc(C)c1Cl | -145.4
Cc1cc(C(=O)N/N=C/c2cc(Br)ccc2OC(=O)c2ccc(Br)cc2)n[nH]1 | -
CSc1ccccc1OCc1cc(C(=O)N(C)Cc2ccncn2)no1 | -81
CCCC(=O)n1nc(-c2ccc(Cl)cc2)nc1SC | -84
COc1cccc(C(=O)N=c2sc3c(C)ccc(OC)c3n2C)c1 | -209
CN(C)c1nc(N)nc(CSc2nc3cc(Cl)ccc3o2)n1 | -126
Cc1ccc(/C=N/N2CCN(c3ccccn3)CC2)o1 | -80
COc1cccc(NC(=O)Nc2ccc3c(c2)CCC3)c1 | -130
Cc1ccc(/C=N/c2sc3c(c2C(N)=O)CCCC3)o1 | -114
O=C(c1cc2ccccn2n1)N1CCN(Cc2ccccc2)CC1 | -113
O=C(N/N=C\c1ccc(Cl)s1)c1cccs1 | -67
SMILES | aSyn 5UTR act
CCCOc1ccc(OCCSc2ncccn2)cc1 | -167
COc1ccc(-c2csc(NC(=O)C3=COCCO3)n2)c(OC)c1 | -86.3
Clc1ccc(OCc2nc(-c3ccncc3)no2)cc1 | -126.5
COc1ccc(OC)c(NC(=O)c2cc(-c3cc(C)c(C)cc3O)n[nH]2)c1 | -95.2
CC(C)=CCc1c(O)cc2oc3c(CC=C(C)C)c(O)c(O)c(CC=C(C)C)c3c(=O)c2c1O | -
COCCn1c(C)cc(C(=O)CSc2nc3ccccc3c(=O)[nH]2)c1C | -152.3
CC#CC(=O)N1CCCC(Cc2cccc(OC)c2)(C(=O)OCC)C1 (stereo not drawn) | -106
[N-]=[N+]=CC(=O)C(O)(c1ccccc1)C(Cl)c1ccccc1 (stereo not drawn) | -
CCOC(=O)c1cc(-c2ccccc2)nn1Cc1cc(C)no1 | -81.0
N#Cc1c(NC(=S)NC(=O)c2ccccc2)sc2c1CCC2 | -126
Cc1cccnc1NC(=S)Nc1ncccc1C | -119
Cc1nc(C#N)c(N/N=C/c2c(F)cccc2Cl)o1 | -62.1
CSc1ccc(-c2sc(Nc3ccccc3)n[n+]2-c2ccc(F)cc2)cc1 | -143.4
COc1ccc(C(=O)Nc2cc(C)c(NC(=O)c3ccccn3)cn2)cc1 | -77.7
CCN(CC)CCn1c2ccccc2c2cnc(N)c(C#N)c21 | -655
CC1CCCC2(C1)NC(=S)c1c(sc3c1CCCC3)N2 (stereo not drawn) | -63
CC(C)(C)C(=O)[C@H]1[C@H](c2ccccc2)[C@@]2(N=C(c3ccccc3)OC2=O)C2c3ccccc3C=NN21 (stereo partly drawn) | -83.2
Cc1cccc(C(=O)Nc2nc3ccc(S(C)(=O)=O)cc3s2)c1 | -281.4
CC(C)(C)c1ccc(C(=O)Nc2ccc(CC(=O)O)cc2)o1 | -
c1ccc(-c2noc(-c3ccc4ccccc4c3)n2)nc1 | -
CC(C)c1ccc(-c2nnn(CCC#N)n2)cc1 | -107
Cc1ccc2nc(SCC(=O)Nc3ccc4sc(C)nc4c3)c(C#N)cc2c1 | -129
Cc1noc(/C=C/Nc2ccc(F)cc2F)c1[N+](=O)[O-] | -175
Cc1cccc(C)c1OCc1cc(C(=O)N2CCC(c3ccccc3)CC2)no1 | -80
O=C1C(CSCc2ccccc2)NC(=S)N1c1ccccc1 (stereo not drawn) | -68
SMILES | aSyn 5UTR act
Brc1ccc(-c2csc(NC3=NCCCCC3)n2)cc1 | -138
O=C(Nc1nc(-c2cc3ccccc3o2)cs1)c1ccc(S(=O)(=O)N2CCCC2)cc1 | -68
CCCS(=O)(=O)NCc1cn2c(C)csc2n1 | -112.3
O=C(Nc1cc2c(cc1Cl)OCCCO2)c1ccco1 | -143.7
Cc1ccccc1OCC(O)CNC1CCC(NCC(O)COc2ccccc2C)CC1 (stereo not drawn) | -
Cc1cnc(C(=O)Nc2nccs2)cn1 | -81
CC1CN(C(=O)Nc2ccc3c(c2)OCO3)CC(C)O1 (stereo not drawn) | -152
Nc1cccc(-c2nc3ccccc3[nH]2)c1 | -170
O=C(Nc1ccc(Br)cc1)c1cnc[nH]1 | -107
C/C(=C\C(=O)c1ccc(Br)cc1)NCc1ccccc1 | -113
Cc1ccc(Cl)c(N/C=C/C(=O)c2ccccc2)c1 | -144
O=C(NNC(=S)Nc1cccc(Cl)c1)c1ccccc1OC(F)F | -82.9
CCC1(C)Cc2c(sc(NC(=S)NC(=O)c3ccccc3)c2C#N)CO1 (stereo not drawn) | -146
CN1CCN(c2ccc(NC(=O)c3ccccc3Br)cc2)CC1 | -119.8
O=C1c2ccccc2S(=O)(=O)N1CC1CC(c2ccccc2Cl)=NO1 (stereo not drawn) | -81
Cc1ccccc1C(=O)NC(C(=O)Nc1nc2c(s1)CCCC2)C(C)C (stereo not drawn) | -66.0
CCOC(=O)C(C)On1c(-c2cccc(Cl)c2)nc2ccc([N+](=O)[O-])cc21 (stereo not drawn) | -62
O=C(/C=C/c1ccccc1F)c1ccoc1 | -68
O=C(Nc1cccc(OC(=O)c2ccc(Br)o2)c1)c1ccccc1 | -65.8
CC(=O)NC(=S)Nc1sc2c(c1C#N)CCCCC2 | -120
CCOC(=O)c1ccc(NC(=O)COc2ccc(CNC3CCCCC3)cc2OC)cc1 | -63
